# Assay results: PubChem BioAssay AID1159580 (chemical genetic matrix, 2015)
# Out of some 5,500 compounds screened, about 2,000 (36%) were called active. Roughly 18% stayed inconclusive and do not appear here. Some of the results follow. A number with no mark means an inactive call. Rule as the data show it: active = normalized growth mostly below about 0.91 (no sharp cut-off); inconclusive = no clear call, values can overlap the other calls; inactive = mostly above about 0.92.
# Assay: chemical genetic growth profiling, strain panel (AID 1159580);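 also: tested at 20 µM; growth read once vehicle control cultures reached saturation at 30 °C; 1 = growth at the plate median or of vehicle wells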
# Conditions: S. cerevisiae deletion strains, growth OD
# [1] = locus YAR019C, strain CDC15, stronger effect = lower value
# [2] = locus YBL105C, strain PKC1, stronger effect = lower value
# [3] = locus YBR135W, strain CKS1, stronger effect = lower value
# [4] = locus YBR136W, strain MEC1, stronger effect = lower value
# [5] = locus YBR160W, strain CDC28, stronger effect = lower value
# [6] = locus YDL017W, strain CDC7, stronger effect = lower value
# [7] = locus YDL028C, strain MPS1, stronger effect = lower value
# [8] = locus YDL101C, strain DUN1, stronger effect = lower value
# [9] = locus YDL108W, strain KIN28, stronger effect = lower value
# [10] = locus YDL132W, strain cdc53, stronger effect = lower value
# [11] = locus YDL214C, strain PRR2, stronger effect = lower value
# [12] = locus YDR052C, strain DBF4, stronger effect = lower value
# [13] = locus YDR054C, strain cdc34, stronger effect = lower value
# [14] = locus YDR226W, strain ADK1, stronger effect = lower value
# [15] = locus YDR477W, strain SNF1, stronger effect = lower value
# [16] = locus YER123W, strain YCK3, stronger effect = lower value
# [17] = locus YER133W, strain GLC7, stronger effect = lower value
# [18] = locus YFL009W, strain cdc4, stronger effect = lower value
# [19] = locus YFL029C, strain CAK1, stronger effect = lower value
# [20] = locus YFR003C, strain YPI1, stronger effect = lower value
# [21] = locus YFR019W, strain FAB1, stronger effect = lower value
# [22] = locus YFR028C, strain CDC14, stronger effect = lower value
# [23] = locus YGR040W, strain KSS1, stronger effect = lower value
# [24] = locus YGR052W, strain FMP48, stronger effect = lower value
# [25] = locus YGR092W, strain DBF2, stronger effect = lower value
# [26] = locus YHR030C, strain SLT2, stronger effect = lower value
# [27] = locus YHR079C, strain IRE1, stronger effect = lower value
# [28] = locus YHR082C, strain KSP1, stronger effect = lower value
# [29] = locus YHR205W, strain SCH9, stronger effect = lower value
# [30] = locus YIL147C, strain SLN1, stronger effect = lower value
# [31] = locus YJL095W, strain BCK1, stronger effect = lower value
# [32] = locus YJL128C, strain PBS2, stronger effect = lower value
# [33] = locus YJL157C, strain FAR1, stronger effect = lower value
# [34] = locus YJR016C, strain ILV3, stronger effect = lower value
# [35] = locus YJR066W, strain TOR1 (second series), stronger effect = lower value
# [36] = locus YJR066W, strain TOR1, stronger effect = lower value
# [37] = locus YKL048C, strain ELM1, stronger effect = lower value
# [38] = locus YKL067W, strain YNK1, stronger effect = lower value
# [39] = locus YKL101W, strain HSL1, stronger effect = lower value
# [40] = locus YKL193C, strain SDS22, stronger effect = lower value
# [41] = locus YKL203C, strain TOR2, stronger effect = lower value
# [42] = locus YLR113W, strain HOG1, stronger effect = lower value
# [43] = locus YLR133W, strain CKI1, stronger effect = lower value
# [44] = locus YLR403W, strain SFP1, stronger effect = lower value
# [45] = locus YML070W, strain DAK1, stronger effect = lower value
# [46] = locus YMR001C, strain CDC5, stronger effect = lower value
# [47] = locus YMR205C, strain PFK2 (second series), stronger effect = lower value
# [48] = locus YMR277W, strain FCP1, stronger effect = lower value
# [49] = locus YNL006W, strain LST8, stronger effect = lower value
# [50] = locus YNL020C, strain ARK1, stronger effect = lower value
# [51] = locus YNL161W, strain CBK1, stronger effect = lower value
# [52] = locus YNL183C, strain NPR1, stronger effect = lower value
# [53] = locus YNL207W, strain RIO2, stronger effect = lower value
# [54] = locus YNL222W, strain SSU72, stronger effect = lower value
# [55] = locus YNL307C, strain MCK1 (second series), stronger effect = lower value
# [56] = locus YOL078W, strain AVO1, stronger effect = lower value
# [57] = locus YOL136C, strain PFK27, stronger effect = lower value
# [58] = locus YOR061W, strain CKA2, stronger effect = lower value
# [59] = locus YOR119C, strain RIO1, stronger effect = lower value
# [60] = locus YOR231W, strain MKK1, stronger effect = lower value
# [61] = locus YOR329C, strain SCD5, stronger effect = lower value
# [62] = locus YPL031C, strain PHO85, stronger effect = lower value
# [63] = locus YPL153C, strain RAD53, stronger effect = lower value
# [64] = locus YPL204W, strain HRR25, stronger effect = lower value
# [65] = locus YPL209C, strain IPL1, stronger effect = lower value
# [66] = locus YPL256C, strain CLN2, stronger effect = lower value
# [67] = locus YPR025C, strain CCL1, stronger effect = lower value
# [68] = locus YPR106W, strain ISR1, stronger effect = lower value
# [69] = locus YPR111W, strain DBF20, stronger effect = lower value
# [70] = strain NNK1, stronger effect = lower value
# [71] = strain TSCII, stronger effect = lower value
compound,measurement,setting,value
COc1cc(NC(=S)NC(=O)c2ccccc2)c(OC)cc1Cl,normalized growth,[1],0.985
same,normalized growth,[2],0.995
same,normalized growth,[3],0.99
same,normalized growth,[4],0.99
same,normalized growth,[5],0.997
same,normalized growth,[6],0.998
same,normalized growth,[7],0.988
same,normalized growth,[8],0.998
same,normalized growth,[9],0.981
same,normalized growth,[10],1
same,normalized growth,[11],0.962
same,normalized growth,[12],0.996
same,normalized growth,[13],0.994
same,normalized growth,[14],0.996
same,normalized growth,[15],0.973
same,normalized growth,[16],0.963
same,normalized growth,[17],0.986
same,normalized growth,[18],0.994
same,normalized growth,[19],0.98
same,normalized growth,[20],0.998
same,normalized growth,[21],0.974
same,normalized growth,[22],1
same,normalized growth,[23],0.963
same,normalized growth,[24],1.04
same,normalized growth,[25],0.989
same,normalized growth,[26],0.949
same,normalized growth,[27],0.979
same,normalized growth,[28],1
same,normalized growth,[29],0.9
same,normalized growth,[30],0.993
same,normalized growth,[31],0.961
same,normalized growth,[32],0.971
same,normalized growth,[33],0.989
same,normalized growth,[34],1
same,normalized growth,[35],0.951
same,normalized growth,[36],0.997
same,normalized growth,[37],0.981
same,normalized growth,[38],0.974
same,normalized growth,[39],0.939
same,normalized growth,[40],1
same,normalized growth,[41],1.05
same,normalized growth,[42],0.91
same,normalized growth,[43],0.968
same,normalized growth,[44],0.941
same,normalized growth,[45],0.957
same,normalized growth,[46],0.995
same,normalized growth,[47],0.977
same,normalized growth,[48],1
same,normalized growth,[49],0.991
same,normalized growth,[50],0.977
same,normalized growth,[51],1
same,normalized growth,[52],0.981
same,normalized growth,[53],1
same,normalized growth,[54],0.992
same,normalized growth,[55],0.968
same,normalized growth,[56],0.999
same,normalized growth,[57],0.968
same,normalized growth,[58],0.953
same,normalized growth,[59],0.983
same,normalized growth,[60],0.962
same,normalized growth,[61],0.996
same,normalized growth,[62],0.971
same,normalized growth,[63],0.966
same,normalized growth,[64],0.986
same,normalized growth,[65],0.995
same,normalized growth,[66],0.959
same,normalized growth,[67],0.998
same,normalized growth,[68],0.989
same,normalized growth,[69],0.986
same,normalized growth,[70],0.981
same,normalized growth,[71],1
COc1cc(NC(=S)N(C)C)c(OC)cc1Cl,normalized growth,[1],0.984
same,normalized growth,[2],0.987
same,normalized growth,[3],0.996
same,normalized growth,[4],0.977
same,normalized growth,[5],0.991
same,normalized growth,[6],0.985
same,normalized growth,[7],0.987
same,normalized growth,[8],0.991
same,normalized growth,[9],0.996
same,normalized growth,[10],0.999
same,normalized growth,[11],0.984
same,normalized growth,[12],0.992
same,normalized growth,[13],0.983
same,normalized growth,[14],0.987
same,normalized growth,[15],0.979
same,normalized growth,[16],0.978
same,normalized growth,[17],0.99
same,normalized growth,[18],0.99
same,normalized growth,[19],0.983
same,normalized growth,[20],0.99
same,normalized growth,[21],0.971
same,normalized growth,[22],0.995
same,normalized growth,[23],0.974
same,normalized growth,[24],1.07
same,normalized growth,[25],0.992
same,normalized growth,[26],0.977
same,normalized growth,[27],0.984
same,normalized growth,[28],1.03
same,normalized growth,[29],0.963
same,normalized growth,[30],0.984
same,normalized growth,[31],0.982
same,normalized growth,[32],0.976
same,normalized growth,[33],0.997
same,normalized growth,[34],0.993
same,normalized growth,[35],0.967
same,normalized growth,[36],1
same,normalized growth,[37],0.991
same,normalized growth,[38],0.991
same,normalized growth,[39],0.971
same,normalized growth,[40],0.986
same,normalized growth,[41],1.03
same,normalized growth,[42],0.932
same,normalized growth,[43],0.987
same,normalized growth,[44],0.986
same,normalized growth,[45],0.974
same,normalized growth,[46],0.985
same,normalized growth,[47],0.988
same,normalized growth,[48],0.997
same,normalized growth,[49],0.984
same,normalized growth,[50],0.991
same,normalized growth,[51],0.982
same,normalized growth,[52],0.968
same,normalized growth,[53],0.987
same,normalized growth,[54],0.992
same,normalized growth,[55],1
same,normalized growth,[56],0.991
same,normalized growth,[57],0.984
same,normalized growth,[58],0.996
same,normalized growth,[59],1.01
same,normalized growth,[60],0.968
same,normalized growth,[61],0.984
same,normalized growth,[62],0.976
same,normalized growth,[63],0.97
same,normalized growth,[64],0.991
same,normalized growth,[65],0.988
same,normalized growth,[66],0.948
same,normalized growth,[67],0.999
same,normalized growth,[68],0.993
same,normalized growth,[69],0.996
same,normalized growth,[70],1
same,normalized growth,[71],0.989
COc1cc(NC(=S)NNS(=O)(=O)c2ccc(C)cc2)c(OC)cc1Cl,normalized growth,[1],0.982
same,normalized growth,[2],0.974
same,normalized growth,[3],0.978
same,normalized growth,[4],0.971
same,normalized growth,[5],0.984
same,normalized growth,[6],0.984
same,normalized growth,[7],0.982
same,normalized growth,[8],0.976
same,normalized growth,[9],0.984
same,normalized growth,[10],0.974
same,normalized growth,[11],0.939
same,normalized growth,[12],0.986
same,normalized growth,[13],0.949
same,normalized growth,[14],0.974
same,normalized growth,[15],0.933
same,normalized growth,[16],0.921
same,normalized growth,[17],0.953
same,normalized growth,[18],0.982
same,normalized growth,[19],0.976
same,normalized growth,[20],0.985
same,normalized growth,[21],0.955
same,normalized growth,[22],0.968
same,normalized growth,[23],0.942
same,normalized growth,[24],1.06
same,normalized growth,[25],1.01
same,normalized growth,[26],0.858
same,normalized growth,[27],0.997
same,normalized growth,[28],1.02
same,normalized growth,[29],0.961
same,normalized growth,[30],0.986
same,normalized growth,[31],0.927
same,normalized growth,[32],0.966
same,normalized growth,[33],0.975
same,normalized growth,[34],0.977
same,normalized growth,[35],0.955
same,normalized growth,[36],0.97
same,normalized growth,[37],0.953
same,normalized growth,[38],0.94
same,normalized growth,[39],0.935
same,normalized growth,[40],0.97
same,normalized growth,[41],1
same,normalized growth,[42],0.849 (active)
same,normalized growth,[43],0.947
same,normalized growth,[44],0.959
same,normalized growth,[45],0.942
same,normalized growth,[46],0.979
same,normalized growth,[47],0.947
same,normalized growth,[48],0.963
same,normalized growth,[49],0.986
same,normalized growth,[50],0.96
same,normalized growth,[51],0.984
same,normalized growth,[52],0.939
same,normalized growth,[53],0.981
same,normalized growth,[54],0.973
same,normalized growth,[55],0.941
same,normalized growth,[56],0.971
same,normalized growth,[57],0.929
same,normalized growth,[58],0.967
same,normalized growth,[59],1.05
same,normalized growth,[60],0.994
same,normalized growth,[61],0.984
same,normalized growth,[62],0.95
same,normalized growth,[63],0.95
same,normalized growth,[64],0.92
same,normalized growth,[65],0.972
same,normalized growth,[66],0.886
same,normalized growth,[67],0.972
same,normalized growth,[68],0.977
same,normalized growth,[69],0.951
same,normalized growth,[70],0.972
same,normalized growth,[71],0.98
